# Source: publication PMC5540273 (PLoS ONE, 2017)
# System: CHEK1
# Conditions: concentration: 1 μM, replicates: in singlicate; n = 1
# 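Note: KINOMEscan kinase panel screen.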
row,SMILES,%Inh [%]
1,CCCC(=O)Nc1n[nH]c2ncc(-c3cccc4ccccc34)cc12 [SB-642057],0
2,Nc1nc(N)c2nc(-c3ccccc3)[nH]c2n1 [SKF-12778],0
3,Cl.c1ccc(Cn2cnc3cc(Nc4ncnc5ccccc45)ccc32)cc1 [GW272142],0
4,COc1cccc(-n2cnc3c(N)ncnc32)c1 [SKF-97416],0
5,COC(=O)c1c(-c2ccccc2)c2cc(Br)ccc2c(=O)n1Cc1ccc(S(C)(=O)=O)cc1,0
6,COc1cccc(C2=C(Nc3cccc(C(=O)O)c3)C(=O)NC2=O)c1 [SB-390770],0
7,O=C1NC(=O)C(c2ccccc2)=C1Nc1cccc(O)c1 [SB-390534],0
8,O=c1cc(N2CCOCC2)nc2n(Cc3ccc(F)c(Cl)c3)ccn12 [GSK2297099],4
9,Cc1nnc(-c2ccc3ncn(-c4ccc(S(C)=O)cc4)c3c2)o1 (centres unmarked),1
10,CCc1nc(-c2cccc(C)c2)c(-c2ccncc2)s1,0
11,CCn1c(-c2ccoc2)nc2cnccc21 [SB-733887],17
12,COc1cc2ncn(-c3cc(OCc4ccc(S(C)(=O)=O)cc4)c(C(N)=O)s3)c2cc1OC [GW869979],18
13,COc1ccc(-c2coc3ccc(-c4nnc(SCc5cccc(C#N)c5)o4)cc23)cc1,0
14,Fc1cccc(CSc2nnc(-c3ccc4c(c3)CCO4)o2)c1,0
15,Cc1ccc(Oc2ccc(Nc3ncnc4cc[nH]c34)cc2C)cn1,6
16,COc1ccc(-n2cnc3c(N)ncnc32)cc1 [SKF-97236],2
17,COc1cc(Nc2nccc(N3CCC(NC(=O)C(C)c4ccc(Cl)cc4)C3)n2)cc(OC)c1OC (centres unmarked) [GSK1379757],0
18,Cc1nn2c(=O)cc(N3CCOCC3)nc2n1Cc1cccc(Cl)c1Cl [GSK2342769],26
19,COc1ccc(-c2cc3c(C)nc(N)nc3n([C@H]3CC[C@H](O)CC3)c2=O)cn1,0

row,SMILES,%Inh [%]
1,COc1cc2ncn(-c3cc(OCc4ccncc4)c(C(N)=O)s3)c2cc1OC [GSK336313],0
2,COc1cc(Nc2nccc(N3CCC(NC(=O)C4COc5ccccc5O4)C3)n2)cc(OC)c1OC (centres unmarked) [GSK1379761],0
3,Nc1ncnc2c1ncn2-c1cccc(F)c1 [SKF-97560],17
4,CCC(=O)c1c(-c2ccccc2)c2cc(Cl)ccc2c(=O)n1Cc1cc(C(=O)NC2CC2)n(C)n1,0
5,Nc1n[nH]c2ncc(-c3ccccc3)cc12 [SB-517081],12
6,Cc1nc(N(C)[C@H]2CN(C(=O)CC#N)CC[C@H]2C)c2cc[nH]c2n1,48
7,CC(C)(C)c1ccc(C(=O)Nc2cn3cc(-c4ccccc4)ccc3n2)cc1,4
8,FC(F)(F)c1ccc(-c2ncn(CCCN3CCOCC3)c2-c2ccncc2)cc1 [SB-217780],0
9,O=C(Nc1n[nH]c2nc(-c3ccccc3)c(Cl)cc12)C1CC1 [SB-734909],0
10,COc1ccc(-c2cc3c(C)nc(N)nc3n([C@H]3CC[C@H](OCCO)CC3)c2=O)cn1,0
11,Cc1ccc(-c2ccc3c(ccc4sc5c(c43)NC[C@@H](C)N=C5N(C)C)n2)cn1,0
12,Nc1n[nH]c2nnc(-c3ccccc3)c(-c3ccccc3)c12 [GW554060],24
13,CCC(=O)c1c(-c2ccccc2)c2cc(Cl)ccc2c(=O)n1Cc1ccc(C(=O)O)cc1,0
14,CCS(=O)(=O)c1ccc(OC)c(Nc2ncc(-c3ccc(F)cc3)o2)c1.Cl [GW591947],0
15,CCS(=O)c1ccc(-c2coc3ccc(-c4nnc(C)o4)cc23)cc1 (centres unmarked),0
16,O=C(NCc1cccs1)c1cc(C(=O)c2c(Cl)cccc2Cl)c[nH]1 [GW823670],22
17,COc1cccc(C2=C(N(C)c3ccccc3)C(=O)NC2=O)c1 [SB-334865],0
18,OCCCNc1nccc(-c2c(-c3cccc(C(F)(F)F)c3)nn3cc(C(F)(F)F)ccc23)n1 [GW630813],0

# System: CHEK2
# Conditions: concentration: 1 μM, replicates: in singlicate; n = 1
row,SMILES,%Inh [%]
1,CCCC(=O)Nc1n[nH]c2ncc(-c3cccc4ccccc34)cc12 [SB-642057],0
2,Nc1nc(N)c2nc(-c3ccccc3)[nH]c2n1 [SKF-12778],0
3,Cl.c1ccc(Cn2cnc3cc(Nc4ncnc5ccccc45)ccc32)cc1 [GW272142],0
4,COc1cccc(-n2cnc3c(N)ncnc32)c1 [SKF-97416],25
5,COC(=O)c1c(-c2ccccc2)c2cc(Br)ccc2c(=O)n1Cc1ccc(S(C)(=O)=O)cc1,23
6,COc1cccc(C2=C(Nc3cccc(C(=O)O)c3)C(=O)NC2=O)c1 [SB-390770],0
7,O=C1NC(=O)C(c2ccccc2)=C1Nc1cccc(O)c1 [SB-390534],16
8,O=c1cc(N2CCOCC2)nc2n(Cc3ccc(F)c(Cl)c3)ccn12 [GSK2297099],0
9,Cc1nnc(-c2ccc3ncn(-c4ccc(S(C)=O)cc4)c3c2)o1 (centres unmarked),0
10,CCc1nc(-c2cccc(C)c2)c(-c2ccncc2)s1,16
11,CCn1c(-c2ccoc2)nc2cnccc21 [SB-733887],24
12,COc1cc2ncn(-c3cc(OCc4ccc(S(C)(=O)=O)cc4)c(C(N)=O)s3)c2cc1OC [GW869979],0
13,COc1ccc(-c2coc3ccc(-c4nnc(SCc5cccc(C#N)c5)o4)cc23)cc1,0
14,Fc1cccc(CSc2nnc(-c3ccc4c(c3)CCO4)o2)c1,3
15,Cc1ccc(Oc2ccc(Nc3ncnc4cc[nH]c34)cc2C)cn1,22
16,COc1ccc(-n2cnc3c(N)ncnc32)cc1 [SKF-97236],0
17,COc1cc(Nc2nccc(N3CCC(NC(=O)C(C)c4ccc(Cl)cc4)C3)n2)cc(OC)c1OC (centres unmarked) [GSK1379757],8
18,Cc1nn2c(=O)cc(N3CCOCC3)nc2n1Cc1cccc(Cl)c1Cl [GSK2342769],0
19,COc1ccc(-c2cc3c(C)nc(N)nc3n([C@H]3CC[C@H](O)CC3)c2=O)cn1,13

row,SMILES,%Inh [%]
1,COc1cc2ncn(-c3cc(OCc4ccncc4)c(C(N)=O)s3)c2cc1OC [GSK336313],0
2,COc1cc(Nc2nccc(N3CCC(NC(=O)C4COc5ccccc5O4)C3)n2)cc(OC)c1OC (centres unmarked) [GSK1379761],29
3,Nc1ncnc2c1ncn2-c1cccc(F)c1 [SKF-97560],0
4,CCC(=O)c1c(-c2ccccc2)c2cc(Cl)ccc2c(=O)n1Cc1cc(C(=O)NC2CC2)n(C)n1,6
5,Nc1n[nH]c2ncc(-c3ccccc3)cc12 [SB-517081],0
6,Cc1nc(N(C)[C@H]2CN(C(=O)CC#N)CC[C@H]2C)c2cc[nH]c2n1,0
7,CC(C)(C)c1ccc(C(=O)Nc2cn3cc(-c4ccccc4)ccc3n2)cc1,0
8,FC(F)(F)c1ccc(-c2ncn(CCCN3CCOCC3)c2-c2ccncc2)cc1 [SB-217780],33
9,O=C(Nc1n[nH]c2nc(-c3ccccc3)c(Cl)cc12)C1CC1 [SB-734909],22
10,COc1ccc(-c2cc3c(C)nc(N)nc3n([C@H]3CC[C@H](OCCO)CC3)c2=O)cn1,12
11,Cc1ccc(-c2ccc3c(ccc4sc5c(c43)NC[C@@H](C)N=C5N(C)C)n2)cn1,1
12,Nc1n[nH]c2nnc(-c3ccccc3)c(-c3ccccc3)c12 [GW554060],0
13,CCC(=O)c1c(-c2ccccc2)c2cc(Cl)ccc2c(=O)n1Cc1ccc(C(=O)O)cc1,0
14,CCS(=O)(=O)c1ccc(OC)c(Nc2ncc(-c3ccc(F)cc3)o2)c1.Cl [GW591947],0
15,CCS(=O)c1ccc(-c2coc3ccc(-c4nnc(C)o4)cc23)cc1 (centres unmarked),0
16,O=C(NCc1cccs1)c1cc(C(=O)c2c(Cl)cccc2Cl)c[nH]1 [GW823670],0
17,COc1cccc(C2=C(N(C)c3ccccc3)C(=O)NC2=O)c1 [SB-334865],0
18,OCCCNc1nccc(-c2c(-c3cccc(C(F)(F)F)c3)nn3cc(C(F)(F)F)ccc23)n1 [GW630813],1
